From PubChem BioAssay
Only some compounds are listed: those with a hit (about 19% of all), similar ones and a draw of the others.
DT40 TDP1 no CPT = qHTS for Inhibitors of human tyrosyl-DNA phosphodiesterase 1 (TDP1): qHTS in cells in absence of CPT. DT40 Tdp1-/- hTDP1 cells, no CPT, ATP luminescence, 48 h. Potency, µM (highest dose often 46.2 µM), most hits filed as inhibitors. 420,000 compounds, 15% hits. AID 686978, 2013; note: nearly all actives have a fitted effect of over 55% in size
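Compound effects on proliferation are scored in DT40 Tdp1-/-;hTDP1 cells in the absence of CPT. ATP levels (CellTiter-Glo luminescence) are recorded after a ≥48 hr, 37 °C incubation.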
HT1080 IDH1KD tx = toxicity to HT-1080 IDH1 knockdown cells (counter line). Potency, µM (highest dose often 46.1 µM), actives largely listed as cytotoxic. HT-1080 IDH1 knockdown viability, ATP luminescence, 48 h. 360,000 compounds, 2% hits
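Knockdown cells (IDH1KD HT-1080) received compounds 2 h after plating at 750 cells/well and were kept 48 h at 37 °C in 5% FBS RPMI. A CellTiter-Glo luminescence read gave % activity for curve fitting.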
IL1B secr inh = inhibitors of inflammasome signaling (IL-1 beta secretion) | AID 743279 | activity change, % at 57.5 µM | THP-1 LPS/ATP IL-1B secretion, AlphaLISA, 16 h; active compounds read low | 360,000 compounds, 4.7% hits; in the data active = activity change below about -50%; inconclusive = mostly about -30% to -49%
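Secreted IL-1B measured by AlphaLISA bead assay after 16 h compound exposure of THP-1 cells; compounds (final up to 57.5 uM) added 1 h before LPS (250 ng/mL) and ATP (1.25 mM) stimulation; lower signal means less secretion.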
TDP1 cell CPT = growth inhibition of DT40 Tdp1-/-;hTDP1 cells with camptothecin (screen for TDP1 inhibitors). Potency, µM (top dose mostly 46.2 µM), most hits filed as inhibitors. 420,000 compounds, 12% hits. chicken DT40 Tdp1-/-;hTDP1 cells + 20 nM CPT, ATP luminescence, 48 h. AID 686979; note: nearly all actives have a fitted effect of over 55% in size
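Cell growth measured by CellTiter-Glo luminescence after a minimum 48 h, 37 C compound exposure with 20 nM CPT in Tdp1-knockout DT40 cells stably expressing hTDP1, seeded 400/well; qHTS titration format.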
HT1080NT lethal = kills 2HG-producing HT-1080-NT fibrosarcoma cells; HT-1080-NT fibrosarcoma viability, CellTiter-Glo ATP luminescence, 48 h; Potency, µM (series often up to 46.1 µM), most hits filed as cytotoxic; 360,000 compounds, 1.6% hits; AID 686970;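 note: NT is the 2HG producing partner of a matched IDH1 knockdown line; nearly all actives have a fitted effect of over 55% in size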
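HT-1080-NT fibrosarcoma cells (2HG-overproducing), 750 cells/well in RPMI with 5% FBS, dosed after 2 h and incubated 48 h at 37C. CellTiter-Glo luminescence normalized to DMSO and no-cell wells; concentration-response curves fitted and classed.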
Large screens that a line does not name were inactive. Unless noted, calls come from the whole dose curve; as a rule, active = well fitted curve in the direction sought with a large enough effect; inconclusive = small, poorly fitted or top-dose-only effect, or another doubt; inactive = no such curve, though single readings can be large; an effect the other way counts as inactive or inconclusive.

O=C(Cc1c(F)c(F)c(F)c(F)c1F)Nc1nc(-c2ccccc2)cs1	DT40 TDP1 no CPT 16.4µM, HT1080 IDH1KD tx 16.4µM, IL1B secr inh -79.3, TDP1 cell CPT inconclusive, HT1080NT lethal inconclusive
N#Cc1cnn(-c2ccc([N+](=O)[O-])cc2[N+](=O)[O-])c1N	DT40 TDP1 no CPT 18µM, TDP1 cell CPT 13µM
COc1ccc(NS(=O)(=O)c2ccc(C(=O)OC(C)C(=O)N3CCOCC3)cc2)cc1 (configuration not stated)	none
CCN(CC)C(=O)Cn1cc(C(=O)C(=O)NCc2ccco2)c2ccccc21	none
COc1cccc(-c2csc(NC3OC(=O)c4c3ccc(OC)c4OC)n2)c1 (configuration not stated)	DT40 TDP1 no CPT inconclusive, HT1080 IDH1KD tx inconclusive, IL1B secr inh -92.7, TDP1 cell CPT inconclusive, HT1080NT lethal inconclusive
CN(C(=O)c1ccc(NC(=O)C2CCCN(C(=O)OC(C)(C)C)C2)cc1)C1CCC1 (configuration not stated)	DT40 TDP1 no CPT 16µM, TDP1 cell CPT inconclusive
CC(C)CCn1c(NCCc2ccccc2)nc2c1c(=O)n(C)c(=O)n2C	DT40 TDP1 no CPT 21µM, HT1080 IDH1KD tx inconclusive, TDP1 cell CPT 13µM
COc1ccc(Cl)cc1-n1c(=S)sc2c(=O)[nH]c(SCC(=O)NCC3CCCO3)nc21 (configuration not stated)	none
CCC(C)(O)C(=O)N[C@H]1CCCN1C(=O)/C=C/c1ccccc1 (some centres not stated)	none
Cc1cc(O)c(C(C)C)cc1N=Cc1ccccc1[N+](=O)[O-]	DT40 TDP1 no CPT 3.3µM, HT1080 IDH1KD tx 16µM, TDP1 cell CPT 5.2µM, HT1080NT lethal inconclusive
Oc1ccc(C[C@H]2CNCCN2CC2(c3ccccc3)CC2)cc1	DT40 TDP1 no CPT inconclusive, IL1B secr inh -61, TDP1 cell CPT 21µM
O=C(CCc1ccccc1)Nc1ccc(Cl)cn1	DT40 TDP1 no CPT 3.3µM, HT1080 IDH1KD tx 2.9µM, TDP1 cell CPT 5.8µM, HT1080NT lethal 5.8µM
COc1ccccc1Nc1nc(NCC2CCCO2)c2ccccc2n1 (configuration not stated)	DT40 TDP1 no CPT 21µM, HT1080 IDH1KD tx inconclusive, TDP1 cell CPT 23µM (no result: IL1B secr inh)
COCc1cc(C)nc(NCCc2ccccc2)c1C#N	DT40 TDP1 no CPT inconclusive
Cc1cc2c(C)cc(=O)[nH]c2cc1NC(=O)CCl	DT40 TDP1 no CPT 2.3µM, HT1080 IDH1KD tx inconclusive, IL1B secr inh -96, TDP1 cell CPT 5.2µM, HT1080NT lethal inconclusive
CCCc1ccc(S(=O)(=O)NCCc2ccncc2)cc1	DT40 TDP1 no CPT inconclusive, TDP1 cell CPT 13µM
O=C(c1ccco1)N1CCC2CC1c1c(Cl)cccc12 (configuration not stated)	DT40 TDP1 no CPT inconclusive, TDP1 cell CPT inconclusive
Cc1cc(C)c(-c2cc(NC(=O)CSc3n[nH]c(N)n3)n(-c3ccccc3)n2)cc1C	DT40 TDP1 no CPT inconclusive, HT1080 IDH1KD tx inconclusive, HT1080NT lethal inconclusive
CSc1nnc(N2C(=O)C(O)=C(C(=O)c3ccco3)C2c2cccc(Cl)c2)s1 (configuration not stated)	none
COc1ccc(NC(=S)N(CCc2c(C)[nH]c3ccc(C)cc23)Cc2cccs2)cc1	DT40 TDP1 no CPT inconclusive, HT1080 IDH1KD tx inconclusive, IL1B secr inh -56, TDP1 cell CPT 16µM
COc1cccc(-c2nc3nc(C)cc(C)n3c2NC2CCCC2)c1	DT40 TDP1 no CPT inconclusive, TDP1 cell CPT inconclusive
Cn1c(=O)c2c(nc(-c3ccccc3)n2C)n(Cc2ccccc2)c1=O	DT40 TDP1 no CPT 21µM, TDP1 cell CPT 16µM
CC(=O)Nc1cccc(-c2ccnc3c2CC(C)(C(=O)Nc2cccc(C(F)(F)F)c2)O3)c1 (configuration not stated)	DT40 TDP1 no CPT 16.4µM, HT1080 IDH1KD tx inconclusive, TDP1 cell CPT 13µM, HT1080NT lethal inconclusive
CCN(CC)C(=O)Oc1ccc2ccccc2c1Br	DT40 TDP1 no CPT inconclusive, HT1080 IDH1KD tx inconclusive, IL1B secr inh -60, HT1080NT lethal inconclusive
Cc1ccccc1OCC(=O)Nc1ccc(OCc2cc(=O)n3ccccc3n2)cc1	none (no result: HT1080 IDH1KD tx, IL1B secr inh, HT1080NT lethal)
CCOC(=O)c1cc(-c2ccccc2)n(CCC(=O)O)c1C	none
NC1=C(c2ccccc2)C(=O)NC1=O	none
COc1cc(Br)cc(C=Nc2cccc(C(F)(F)F)c2)c1O	DT40 TDP1 no CPT inconclusive, HT1080 IDH1KD tx inconclusive, IL1B secr inh -50, TDP1 cell CPT inconclusive
Cn1cc(CN2CCCCC2CO)c(-c2ccc(Oc3ccccc3)cc2)n1 (configuration not stated)	DT40 TDP1 no CPT inconclusive, HT1080 IDH1KD tx inconclusive, IL1B secr inh inconclusive, TDP1 cell CPT inconclusive
COc1ccc(OC)c(NC2=NC3(CCCCC3)N=C(N)N2)c1	none
Cc1ccc(S(=O)(=O)N2[C@H](CC(=O)c3ccc(F)cc3)OC[C@@H]2C(C)C)cc1	DT40 TDP1 no CPT inconclusive, TDP1 cell CPT inconclusive
CCc1ccc(NC(=O)C(=O)NCC2CCCN2S(=O)(=O)c2ccccc2)cc1 (configuration not stated)	DT40 TDP1 no CPT 21µM, HT1080 IDH1KD tx inconclusive, TDP1 cell CPT inconclusive
COc1cc(Nc2nc(SCC#N)nc3ccccc23)cc(OC)c1OC	none
Cc1ccc(CNC(=O)C2CCN(S(=O)(=O)N3CCCC3)CC2)cc1	none
O=S(=O)(c1ccccc1)c1ncc(C(F)(F)F)cc1Cl	DT40 TDP1 no CPT 3.66µM, HT1080 IDH1KD tx 16.4µM, IL1B secr inh -106.4, TDP1 cell CPT 4.11µM, HT1080NT lethal inconclusive
Cc1c(NC2=CC(=O)CCC2)c(=O)n(-c2ccccc2)n1C	none
Cc1cccc(NC(=O)CN2CCC(C(=O)c3ccc4c(c3)OCCO4)CC2)c1	DT40 TDP1 no CPT 16µM, IL1B secr inh inconclusive, TDP1 cell CPT inconclusive
CCc1nc2ccc(C(=O)Nc3ccc(OC)c(OC)c3)cn2c1N(CC)Cc1cccc(Br)c1	DT40 TDP1 no CPT 23.1µM, HT1080 IDH1KD tx 16.4µM, IL1B secr inh -57.1, TDP1 cell CPT 23.1µM, HT1080NT lethal inconclusive
